# ChEMBL document CHEMBL1961873, “Compounds: GSK PKIS; Assays: Nanosyn kinase panel” (2012)
# Legend:
# [1] = biological target: Sphingosine kinase 1 (Homo sapiens) (UniProt Q9NYA1); conditions: at 1 µM;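 note: mean SPHK1 inhibition value reported from the GSK PKIS kinase panel screen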
# [2] = biological target: T1, Sphingosine kinase 2 (Homo sapiens) (UniProt Q9NRA0); conditions: at 0.1 µM
# T1 sequence (whole entry): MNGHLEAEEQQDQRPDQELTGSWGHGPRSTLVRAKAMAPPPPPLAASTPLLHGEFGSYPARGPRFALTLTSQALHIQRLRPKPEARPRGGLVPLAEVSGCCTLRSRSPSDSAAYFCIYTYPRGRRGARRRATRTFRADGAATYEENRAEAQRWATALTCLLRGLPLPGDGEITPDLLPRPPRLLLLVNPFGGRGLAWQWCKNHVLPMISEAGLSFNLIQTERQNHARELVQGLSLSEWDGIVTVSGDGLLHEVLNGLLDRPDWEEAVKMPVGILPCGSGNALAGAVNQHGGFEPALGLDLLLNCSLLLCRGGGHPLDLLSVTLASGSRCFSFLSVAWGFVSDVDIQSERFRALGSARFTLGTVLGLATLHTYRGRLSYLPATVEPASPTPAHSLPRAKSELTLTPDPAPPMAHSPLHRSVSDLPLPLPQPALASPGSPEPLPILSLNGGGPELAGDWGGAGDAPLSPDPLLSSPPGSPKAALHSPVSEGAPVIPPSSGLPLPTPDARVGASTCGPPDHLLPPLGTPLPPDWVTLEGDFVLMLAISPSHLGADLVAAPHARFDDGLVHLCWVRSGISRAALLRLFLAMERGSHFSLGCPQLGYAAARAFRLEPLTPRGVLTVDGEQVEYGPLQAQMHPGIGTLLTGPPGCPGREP
# [3] = biological target: T1, Sphingosine kinase 2 (Homo sapiens); conditions: at 1 µM
# [4] = biological target: Casein kinase II subunit alpha (Homo sapiens) (UniProt P68400); conditions: at 0.1 µM
# Sequence of Casein kinase II subunit alpha (Homo sapiens) (P68400 whole entry, looked up): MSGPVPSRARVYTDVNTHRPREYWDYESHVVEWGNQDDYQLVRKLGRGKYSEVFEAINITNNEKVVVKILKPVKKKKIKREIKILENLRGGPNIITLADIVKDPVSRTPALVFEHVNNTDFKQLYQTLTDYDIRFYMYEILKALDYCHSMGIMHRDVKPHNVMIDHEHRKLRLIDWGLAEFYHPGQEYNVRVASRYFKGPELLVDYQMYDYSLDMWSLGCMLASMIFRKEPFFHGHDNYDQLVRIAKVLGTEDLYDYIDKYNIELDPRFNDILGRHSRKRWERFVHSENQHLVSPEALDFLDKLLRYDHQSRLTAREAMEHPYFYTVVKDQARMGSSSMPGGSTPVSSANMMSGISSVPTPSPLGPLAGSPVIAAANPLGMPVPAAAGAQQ
# [5] = biological target: Casein kinase II subunit alpha (Homo sapiens) (UniProt P68400); conditions: at 1 µM
# [6] = biological target: T2, Inhibitor of nuclear factor kappa-B kinase subunit alpha (Homo sapiens) (UniProt O15111); conditions: at 0.1 µM
# T2 sequence (whole entry): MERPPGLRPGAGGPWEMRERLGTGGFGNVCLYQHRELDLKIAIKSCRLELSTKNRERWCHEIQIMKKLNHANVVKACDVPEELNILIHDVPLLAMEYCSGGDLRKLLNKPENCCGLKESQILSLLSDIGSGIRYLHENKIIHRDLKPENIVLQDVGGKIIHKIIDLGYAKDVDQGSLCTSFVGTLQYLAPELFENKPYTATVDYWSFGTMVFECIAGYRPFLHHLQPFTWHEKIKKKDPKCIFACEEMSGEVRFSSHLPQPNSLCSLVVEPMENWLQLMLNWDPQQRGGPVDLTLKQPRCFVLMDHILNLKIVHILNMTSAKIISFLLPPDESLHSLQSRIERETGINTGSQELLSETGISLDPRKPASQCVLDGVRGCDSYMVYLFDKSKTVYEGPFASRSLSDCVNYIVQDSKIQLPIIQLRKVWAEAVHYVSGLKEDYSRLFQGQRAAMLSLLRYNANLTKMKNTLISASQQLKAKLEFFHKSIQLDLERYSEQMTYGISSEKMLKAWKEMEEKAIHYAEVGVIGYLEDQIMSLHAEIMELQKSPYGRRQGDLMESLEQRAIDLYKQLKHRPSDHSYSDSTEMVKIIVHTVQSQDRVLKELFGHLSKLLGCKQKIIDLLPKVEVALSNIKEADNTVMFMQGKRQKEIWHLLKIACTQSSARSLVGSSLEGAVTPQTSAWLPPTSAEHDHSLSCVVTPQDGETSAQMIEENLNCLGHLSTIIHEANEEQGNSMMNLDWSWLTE
# [7] = biological target: T2, Inhibitor of nuclear factor kappa-B kinase subunit alpha (Homo sapiens); conditions: at 1 µM
# [8] = biological target: T3, Inhibitor of nuclear factor kappa-B kinase subunit beta (Homo sapiens) (UniProt O14920); conditions: at 0.1 µM
# T3 sequence (whole entry): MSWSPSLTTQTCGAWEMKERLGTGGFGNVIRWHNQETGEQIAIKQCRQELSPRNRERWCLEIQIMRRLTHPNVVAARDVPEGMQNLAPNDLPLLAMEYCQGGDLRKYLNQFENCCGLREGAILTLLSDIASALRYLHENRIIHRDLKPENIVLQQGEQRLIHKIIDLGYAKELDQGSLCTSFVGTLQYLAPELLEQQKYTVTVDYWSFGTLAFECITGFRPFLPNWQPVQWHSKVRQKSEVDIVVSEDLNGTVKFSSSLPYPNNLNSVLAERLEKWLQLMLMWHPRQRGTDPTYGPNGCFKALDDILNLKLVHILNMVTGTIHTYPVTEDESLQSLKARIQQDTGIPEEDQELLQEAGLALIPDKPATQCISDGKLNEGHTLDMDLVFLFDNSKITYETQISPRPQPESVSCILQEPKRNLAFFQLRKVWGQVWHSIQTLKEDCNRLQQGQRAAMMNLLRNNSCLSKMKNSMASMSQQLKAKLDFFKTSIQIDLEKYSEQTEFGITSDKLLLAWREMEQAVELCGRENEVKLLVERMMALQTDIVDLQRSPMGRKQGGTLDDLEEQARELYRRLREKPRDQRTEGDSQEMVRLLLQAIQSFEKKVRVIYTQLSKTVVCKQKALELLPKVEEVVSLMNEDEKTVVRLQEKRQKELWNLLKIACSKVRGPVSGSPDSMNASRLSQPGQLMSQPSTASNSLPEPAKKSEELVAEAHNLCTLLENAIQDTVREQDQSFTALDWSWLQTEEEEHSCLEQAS
# [9] = biological target: T3, Inhibitor of nuclear factor kappa-B kinase subunit beta (Homo sapiens); conditions: at 1 µM
# [10] = biological target: T4, Inhibitor of nuclear factor kappa-B kinase subunit epsilon (Homo sapiens) (UniProt Q14164); conditions: at 0.1 µM
# T4 sequence (whole entry): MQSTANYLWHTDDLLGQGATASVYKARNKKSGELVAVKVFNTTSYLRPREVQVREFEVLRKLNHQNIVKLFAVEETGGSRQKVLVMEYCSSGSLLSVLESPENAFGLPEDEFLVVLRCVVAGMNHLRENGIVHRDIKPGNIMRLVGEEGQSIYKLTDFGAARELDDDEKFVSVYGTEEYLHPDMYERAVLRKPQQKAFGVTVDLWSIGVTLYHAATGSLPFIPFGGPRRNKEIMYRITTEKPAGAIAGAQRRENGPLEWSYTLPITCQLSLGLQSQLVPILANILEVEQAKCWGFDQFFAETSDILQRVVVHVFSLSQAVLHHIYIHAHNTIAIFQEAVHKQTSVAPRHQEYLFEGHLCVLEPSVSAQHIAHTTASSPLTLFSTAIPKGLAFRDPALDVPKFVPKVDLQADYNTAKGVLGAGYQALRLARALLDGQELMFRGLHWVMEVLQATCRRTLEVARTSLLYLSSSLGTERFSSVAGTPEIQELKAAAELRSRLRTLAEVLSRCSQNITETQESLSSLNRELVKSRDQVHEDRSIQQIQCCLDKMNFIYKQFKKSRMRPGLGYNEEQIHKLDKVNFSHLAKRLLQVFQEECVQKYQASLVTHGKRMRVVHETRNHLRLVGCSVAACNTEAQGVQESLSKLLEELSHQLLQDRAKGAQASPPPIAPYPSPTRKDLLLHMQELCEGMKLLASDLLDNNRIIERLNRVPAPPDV
# [11] = biological target: T4, Inhibitor of nuclear factor kappa-B kinase subunit epsilon (Homo sapiens); conditions: at 1 µM
# [12] = biological target: T5, Serine/threonine-protein kinase Nek1 (Homo sapiens) (UniProt Q96PY6); conditions: at 0.1 µM
# T5 sequence (whole entry): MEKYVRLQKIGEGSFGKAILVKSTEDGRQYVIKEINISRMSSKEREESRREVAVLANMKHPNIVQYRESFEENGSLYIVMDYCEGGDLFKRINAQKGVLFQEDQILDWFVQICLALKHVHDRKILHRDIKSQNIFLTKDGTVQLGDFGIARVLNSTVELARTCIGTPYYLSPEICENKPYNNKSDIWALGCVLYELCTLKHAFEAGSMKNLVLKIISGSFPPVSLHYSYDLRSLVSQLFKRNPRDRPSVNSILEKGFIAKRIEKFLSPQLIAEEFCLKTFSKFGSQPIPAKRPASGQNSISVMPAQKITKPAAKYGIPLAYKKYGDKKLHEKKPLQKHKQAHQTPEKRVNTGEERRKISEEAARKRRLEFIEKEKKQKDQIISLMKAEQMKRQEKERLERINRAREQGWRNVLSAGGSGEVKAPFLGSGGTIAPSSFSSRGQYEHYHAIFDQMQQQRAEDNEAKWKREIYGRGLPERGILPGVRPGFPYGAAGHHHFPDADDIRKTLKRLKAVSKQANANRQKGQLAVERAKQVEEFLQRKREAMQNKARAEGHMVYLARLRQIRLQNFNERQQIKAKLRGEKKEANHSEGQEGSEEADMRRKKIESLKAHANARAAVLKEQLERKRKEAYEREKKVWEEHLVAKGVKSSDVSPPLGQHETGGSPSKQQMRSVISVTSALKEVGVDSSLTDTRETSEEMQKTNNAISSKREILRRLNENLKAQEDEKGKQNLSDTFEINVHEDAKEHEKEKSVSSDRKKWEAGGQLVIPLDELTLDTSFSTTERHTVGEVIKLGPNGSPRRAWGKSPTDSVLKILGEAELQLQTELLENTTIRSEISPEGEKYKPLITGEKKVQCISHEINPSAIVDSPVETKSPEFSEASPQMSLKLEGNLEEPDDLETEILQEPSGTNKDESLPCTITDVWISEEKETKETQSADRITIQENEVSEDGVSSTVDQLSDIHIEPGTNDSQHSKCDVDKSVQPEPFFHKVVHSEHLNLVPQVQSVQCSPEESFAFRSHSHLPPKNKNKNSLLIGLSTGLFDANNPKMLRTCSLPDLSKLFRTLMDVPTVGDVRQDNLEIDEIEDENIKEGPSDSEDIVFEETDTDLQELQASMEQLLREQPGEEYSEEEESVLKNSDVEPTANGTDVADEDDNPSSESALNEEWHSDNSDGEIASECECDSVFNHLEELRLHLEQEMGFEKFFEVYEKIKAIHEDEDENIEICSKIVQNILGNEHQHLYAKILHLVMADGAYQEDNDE
# [13] = biological target: T5, Serine/threonine-protein kinase Nek1 (Homo sapiens); conditions: at 1 µM
# [14] = biological target: T6, Serine/threonine-protein kinase Nek2 (Homo sapiens) (UniProt P51955); conditions: at 0.1 µM
# T6 sequence (whole entry): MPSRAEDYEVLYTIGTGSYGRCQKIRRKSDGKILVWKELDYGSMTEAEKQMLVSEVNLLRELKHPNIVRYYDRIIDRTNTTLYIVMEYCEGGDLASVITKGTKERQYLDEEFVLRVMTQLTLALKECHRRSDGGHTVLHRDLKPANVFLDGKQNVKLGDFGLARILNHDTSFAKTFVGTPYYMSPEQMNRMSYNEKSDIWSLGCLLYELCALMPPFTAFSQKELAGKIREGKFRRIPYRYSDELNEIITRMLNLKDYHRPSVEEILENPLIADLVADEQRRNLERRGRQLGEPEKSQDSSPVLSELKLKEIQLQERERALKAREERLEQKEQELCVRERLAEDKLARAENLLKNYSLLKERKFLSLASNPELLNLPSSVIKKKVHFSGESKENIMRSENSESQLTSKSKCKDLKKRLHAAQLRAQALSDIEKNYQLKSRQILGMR
# [15] = biological target: T6, Serine/threonine-protein kinase Nek2 (Homo sapiens); conditions: at 1 µM
# [16] = biological target: Serine/threonine-protein kinase Nek6 (Homo sapiens) (UniProt Q9HC98); conditions: at 0.1 µM
# Sequence of Serine/threonine-protein kinase Nek6 (Homo sapiens) (Q9HC98 whole entry): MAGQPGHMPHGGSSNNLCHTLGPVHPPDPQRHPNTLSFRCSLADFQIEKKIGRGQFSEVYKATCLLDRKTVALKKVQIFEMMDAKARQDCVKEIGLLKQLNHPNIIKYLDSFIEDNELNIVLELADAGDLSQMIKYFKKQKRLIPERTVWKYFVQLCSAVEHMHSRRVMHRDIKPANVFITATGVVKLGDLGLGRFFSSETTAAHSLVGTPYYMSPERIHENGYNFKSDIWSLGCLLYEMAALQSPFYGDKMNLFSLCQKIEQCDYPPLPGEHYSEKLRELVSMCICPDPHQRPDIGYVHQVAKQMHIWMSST
# [17] = biological target: Serine/threonine-protein kinase Nek6 (Homo sapiens) (UniProt Q9HC98); conditions: at 1 µM
# [18] = biological target: Serine/threonine-protein kinase Nek7 (Homo sapiens) (UniProt Q8TDX7); conditions: at 0.1 µM
# Sequence of Serine/threonine-protein kinase Nek7 (Homo sapiens) (Q8TDX7 whole entry, looked up): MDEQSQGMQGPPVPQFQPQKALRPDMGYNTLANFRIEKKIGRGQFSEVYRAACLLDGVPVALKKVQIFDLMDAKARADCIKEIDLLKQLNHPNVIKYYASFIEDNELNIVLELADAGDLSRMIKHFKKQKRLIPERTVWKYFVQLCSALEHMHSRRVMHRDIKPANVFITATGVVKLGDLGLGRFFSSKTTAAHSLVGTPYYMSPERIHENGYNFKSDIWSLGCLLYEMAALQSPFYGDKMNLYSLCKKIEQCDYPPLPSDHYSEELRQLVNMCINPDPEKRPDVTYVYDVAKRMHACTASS
# [19] = biological target: Serine/threonine-protein kinase Nek7 (Homo sapiens) (UniProt Q8TDX7); conditions: at 1 µM
# [20] = biological target: T7, Serine/threonine-protein kinase Nek9 (Homo sapiens) (UniProt Q8TD19); conditions: at 0.1 µM;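 note: reported value is the mean percent inhibition of NEK9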
# T7 sequence (whole entry): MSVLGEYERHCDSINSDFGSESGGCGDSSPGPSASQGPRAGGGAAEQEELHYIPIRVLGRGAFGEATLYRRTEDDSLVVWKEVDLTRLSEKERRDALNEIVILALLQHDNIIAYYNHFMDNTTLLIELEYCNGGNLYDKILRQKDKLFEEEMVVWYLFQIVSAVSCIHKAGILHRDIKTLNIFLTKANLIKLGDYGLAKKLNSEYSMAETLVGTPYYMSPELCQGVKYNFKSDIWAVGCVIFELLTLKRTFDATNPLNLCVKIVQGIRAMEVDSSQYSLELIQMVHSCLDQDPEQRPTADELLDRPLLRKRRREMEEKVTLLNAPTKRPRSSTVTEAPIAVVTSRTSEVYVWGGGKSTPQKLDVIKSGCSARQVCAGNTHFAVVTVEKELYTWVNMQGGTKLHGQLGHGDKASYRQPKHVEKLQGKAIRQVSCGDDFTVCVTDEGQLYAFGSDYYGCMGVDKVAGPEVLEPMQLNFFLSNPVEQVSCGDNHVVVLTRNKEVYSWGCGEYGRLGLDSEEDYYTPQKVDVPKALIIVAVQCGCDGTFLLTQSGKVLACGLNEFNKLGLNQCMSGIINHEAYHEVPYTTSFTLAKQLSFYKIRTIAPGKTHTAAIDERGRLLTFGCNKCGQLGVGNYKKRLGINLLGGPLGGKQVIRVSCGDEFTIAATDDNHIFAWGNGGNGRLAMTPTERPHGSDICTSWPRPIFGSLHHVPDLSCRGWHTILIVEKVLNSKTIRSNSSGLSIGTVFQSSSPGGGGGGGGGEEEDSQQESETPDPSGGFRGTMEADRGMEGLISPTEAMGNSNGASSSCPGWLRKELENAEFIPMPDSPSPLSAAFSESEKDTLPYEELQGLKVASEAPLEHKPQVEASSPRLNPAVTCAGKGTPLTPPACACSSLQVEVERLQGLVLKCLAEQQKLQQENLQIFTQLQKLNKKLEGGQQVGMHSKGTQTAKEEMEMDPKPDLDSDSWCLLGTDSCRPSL
# Sequence of Sphingosine kinase 1 (Homo sapiens) (Q9NYA1 whole entry): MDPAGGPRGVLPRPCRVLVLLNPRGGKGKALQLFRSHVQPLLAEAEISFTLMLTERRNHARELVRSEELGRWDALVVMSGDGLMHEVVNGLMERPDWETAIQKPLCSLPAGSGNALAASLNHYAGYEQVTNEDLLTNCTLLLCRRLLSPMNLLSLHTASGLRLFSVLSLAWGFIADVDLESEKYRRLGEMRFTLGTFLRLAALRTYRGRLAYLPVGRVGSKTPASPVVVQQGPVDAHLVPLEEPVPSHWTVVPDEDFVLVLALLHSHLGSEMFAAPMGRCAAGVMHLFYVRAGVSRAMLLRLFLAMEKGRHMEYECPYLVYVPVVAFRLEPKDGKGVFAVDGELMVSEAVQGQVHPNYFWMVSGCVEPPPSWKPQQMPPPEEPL
smiles,measurement,setting,value
NS(=O)(=O)c1ccc(N/N=C2\C(=O)Nc3ccc(C(=O)NCCCn4ccnc4)cc32)cc1,inhibition,[1],-2.65%
same,inhibition,[2],0.75%
same,inhibition,[3],-2.51%
same,inhibition,[4],6.89%
same,inhibition,[5],21%
same,inhibition,[6],2.62%
same,inhibition,[7],0.02%
same,inhibition,[8],12.3%
same,inhibition,[9],14.7%
same,inhibition,[10],10.8%
same,inhibition,[11],26.6%
same,inhibition,[12],2.1%
same,inhibition,[13],4.83%
same,inhibition,[14],4.5%
same,inhibition,[15],5.08%
same,inhibition,[16],2.7%
same,inhibition,[17],3.62%
same,inhibition,[18],6.31%
same,inhibition,[19],5.01%
same,inhibition,[20],9.43%
